Laboratory results as given in PubChem BioAssay (EPA / NIEHS).
Calls of active or inactive are those of the source. Rule for the calls: active = hit-call score of the fitted dose curve at least 0.9, where 1 is the maximum; inactive = score below 0.9.

Read-out: Forkhead box O1 (FOXO1), FOXO1 (gene 2308)
Test: LTEA_HepaRG_FOXO1: Life Technologies and Expression Analysis (LTEA) Assay for Forkhead box O1 (FOXO1) using HepaRG (AID 2283456)
Settings: mRNA level, 48 h; actives raise or lower the signal
Outline: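 Readout is FOXO1 transcript level by multiplexed qRT-PCR against three housekeeping genes, curve-fitted in both directions relative to 0.5% DMSO vehicle. Human HepaRG cultures received chemicals for 48 h, up to 100 uM in half-log steps.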

SMILES | outcome | AC50
CC(C)=CCC/C(C)=C\CO | inactive | 
Oc1ccc2c(c1)-c1ccccc1C2 | inactive | 
CCOCCOCCOCCO | inactive | 
On1ccccc1=S | inactive | 
CC[C@H]1OC(=O)[C@H](C)[C@@H](O[C@H]2C[C@@](C)(OC)[C@@H](O)[C@H](C)O2)[C@H](C)[C@@H](O[C@@H]2O[C@H](C)C[C@H](N(C)C)[C@H]2O)[C@](C)(O)C[C@@H](C)C(=O)[C@H](C)[C@@H](O)[C@]1(C)O | inactive | 
O=C1CCC(N2C(=O)c3ccccc3C2=O)C(=O)N1 (stereo not given) | inactive | 
CC(C)=CCCC(C)CCO (stereo not given) | inactive | 
CCc1cc(SCc2sc(-c3ccc(C(F)(F)F)cc3)nc2CN2CCN(c3ccc(OC)cc3)CC2)ccc1OCC(=O)O |  | 92.4 µM (active)
Cc1ccc(S(=O)(=O)O)cc1C | inactive | 
CCCCCCCCCCCCc1ccccc1 | inactive | 
O=C(O)CC(O)C(=O)O (stereo not given) | inactive | 
C=CCCCCCCCCC(=O)O | inactive | 
CCOCCO | inactive | 
CCNc1ccccc1 | inactive | 
CCC(C)(C)C(=O)O[C@H]1C[C@@H](C)C=C2C=C[C@H](C)[C@H](CC[C@@H]3C[C@@H](O)CC(=O)O3)[C@H]21 | inactive | 
CCCCC(CC)COC(=O)c1ccc(C(=O)OCC(CC)CCCC)cc1 (stereo not given) | inactive | 
CCN(C(=O)c1cc(C)cc(OC[C@H](C)Nc2ccncc2)c1)C(C)C | inactive | 
CC(C)=CCC/C(C)=C/CO | inactive | 
Cc1ccc(O)cc1 | inactive | 
CN(C)c1ccc(N=NS(=O)(=O)O)cc1 | inactive | 
Cc1[nH]cnc1C[C@H]1CCc2c(C)c3ccccc3n2C1=O |  | 75.4 µM (active)
COC(=O)c1ccccc1O | inactive | 
COC(=O)c1c(Cl)c(Cl)c(C(=O)OC)c(Cl)c1Cl | inactive | 
CC(C)=CCCC(C)=CC=O | inactive | 
CC(=O)c1ccc2c(c1)[C@H](NC(=O)c1ccc(F)cc1)[C@@H](O)C(C)(C)O2 | inactive | 
COc1cccc(-c2ccc(/C=C\CN3CCCCCC3)cc2Cl)c1 |  | 70.8 µM (active)
COC(=O)CC(=O)OC | inactive | 
Cc1c(-c2cccnc2)c2ccccc2n1CCCCC(=O)O | inactive | 
NC(=O)NO | inactive | 
CC[C@H](C)C(=O)O[C@H]1C[C@@H](C)C=C2C=C[C@H](C)[C@H](CC[C@@H]3C[C@@H](O)CC(=O)O3)[C@H]21 | inactive | 

Read-out: growth arrest and DNA damage 45 (GADD45A), GADD45A (gene 1647)
Test: LTEA_HepaRG_GADD45A: Life Technologies and Expression Analysis (LTEA) Assay for growth arrest and DNA damage 45 (GADD45A) using HepaRG (AID 2283458)
Settings: mRNA level, 48 h; actives raise or lower the signal
Outline: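 Human HepaRG liver cells are treated in duplicate for 48 h with chemicals in 0.5% DMSO, highest concentration 100 uM. Expression is read by qRT-PCR and analyzed in both directions against vehicle.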

SMILES | outcome | AC50
CC(C)=CCC/C(C)=C\CO | inactive | 
Oc1ccc2c(c1)-c1ccccc1C2 | inactive | 
CCOCCOCCOCCO | inactive | 
On1ccccc1=S | inactive | 
CC[C@H]1OC(=O)[C@H](C)[C@@H](O[C@H]2C[C@@](C)(OC)[C@@H](O)[C@H](C)O2)[C@H](C)[C@@H](O[C@@H]2O[C@H](C)C[C@H](N(C)C)[C@H]2O)[C@](C)(O)C[C@@H](C)C(=O)[C@H](C)[C@@H](O)[C@]1(C)O | inactive | 
O=C1CCC(N2C(=O)c3ccccc3C2=O)C(=O)N1 (stereo not given) | inactive | 
CC(C)=CCCC(C)CCO (stereo not given) | inactive | 
CCc1cc(SCc2sc(-c3ccc(C(F)(F)F)cc3)nc2CN2CCN(c3ccc(OC)cc3)CC2)ccc1OCC(=O)O |  | 8.67 µM (active)
Cc1ccc(S(=O)(=O)O)cc1C | inactive | 
CCCCCCCCCCCCc1ccccc1 | inactive | 
O=C(O)CC(O)C(=O)O (stereo not given) | inactive | 
C=CCCCCCCCCC(=O)O | inactive | 
CCOCCO | inactive | 
CCNc1ccccc1 | inactive | 
CCC(C)(C)C(=O)O[C@H]1C[C@@H](C)C=C2C=C[C@H](C)[C@H](CC[C@@H]3C[C@@H](O)CC(=O)O3)[C@H]21 | inactive | 
CCCCC(CC)COC(=O)c1ccc(C(=O)OCC(CC)CCCC)cc1 (stereo not given) | inactive | 
CCN(C(=O)c1cc(C)cc(OC[C@H](C)Nc2ccncc2)c1)C(C)C |  | 0.232 µM (active)
CC(C)=CCC/C(C)=C/CO | inactive | 
Cc1ccc(O)cc1 | inactive | 
CN(C)c1ccc(N=NS(=O)(=O)O)cc1 | inactive | 
Cc1[nH]cnc1C[C@H]1CCc2c(C)c3ccccc3n2C1=O |  | 62 µM (active)
COC(=O)c1ccccc1O | inactive | 
COC(=O)c1c(Cl)c(Cl)c(C(=O)OC)c(Cl)c1Cl | inactive | 
CC(C)=CCCC(C)=CC=O | inactive | 
CC(=O)c1ccc2c(c1)[C@H](NC(=O)c1ccc(F)cc1)[C@@H](O)C(C)(C)O2 | inactive | 
COc1cccc(-c2ccc(/C=C\CN3CCCCCC3)cc2Cl)c1 |  | 69 µM (active)
COC(=O)CC(=O)OC | inactive | 
Cc1c(-c2cccnc2)c2ccccc2n1CCCCC(=O)O | inactive | 
NC(=O)NO | inactive | 
CC[C@H](C)C(=O)O[C@H]1C[C@@H](C)C=C2C=C[C@H](C)[C@H](CC[C@@H]3C[C@@H](O)CC(=O)O3)[C@H]21 | inactive | 
